# Data reported in the supplement of paper PMC9023506.
# Where a name gives a salt, the structure may show the parent alone.
# Legend:
# Details in all cases: 10 µM; exposure time: 3 h pre-incubation + 3 h imaging
# [1] = system: Danio rerio larvae (5 dpf); experiment: activity during period 15 (no stimuli), difference vs DMSO (percentage points (treated minus DMSO)); higher = more of the behaviour than the DMSO vehicle control
# In short: (§1)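 Library drugs were diluted 1000× from DMSO stocks into egg water to reach 10 µM and applied to 5-dpf wild-type zebrafish larvae in 96-well ProxiPlates, 48 larvae per drug. The larvae stayed exposed for 3 h before imaging and for the 3 h of imaging at 28.5 °C. Behaviour scores, given in percentage points, are the treated mean minus the vehicle mean for movement and upper-half location.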
# [2] = system: Danio rerio larvae (5 dpf); experiment: optomotor response to blue moving lines, difference vs DMSO (percentage points (treated minus DMSO)); higher = more of the behaviour than the DMSO vehicle control
# In short: as §1
# [3] = system: Danio rerio larvae (5 dpf); experiment: excitability to 1-s acoustic pulses, difference vs DMSO (percentage points (treated minus DMSO)); higher = more of the behaviour than the DMSO vehicle control
# In short: as §1
# [4] = system: Danio rerio larvae (5 dpf); experiment: optomotor response to fast red moving lines, difference vs DMSO (percentage points (treated minus DMSO)); higher = more of the behaviour than the DMSO vehicle control
# In short: as §1
# [5] = system: Danio rerio larvae (5 dpf); experiment: optomotor response to green moving lines, difference vs DMSO (percentage points (treated minus DMSO)); higher = more of the behaviour than the DMSO vehicle control
# In short: as §1
# [6] = system: Danio rerio larvae (5 dpf); experiment: habituation to 1-s acoustic pulses, difference vs DMSO (percentage points (treated minus DMSO)); higher = more of the behaviour than the DMSO vehicle control
# In short: as §1
# [7] = system: Danio rerio larvae (5 dpf); experiment: startle response to 20-s acoustic pulses, difference vs DMSO (percentage points (treated minus DMSO)); higher = more of the behaviour than the DMSO vehicle control
# In short: as §1
structure (smiles),measurement,setting,value
CN[C@H]1CC[C@@H](c2ccc(Cl)c(Cl)c2)c2ccccc21 [Sertraline hydrochloride],activity during period 15,[1],-26
same,optomotor response to blue moving lines,[2],-9.96
CCOc1nc2cccc(C(=O)O)c2n1Cc1ccc(-c2ccccc2-c2nnn[nH]2)cc1 [Candesartan],activity during period 15,[1],-1.51
same,optomotor response to blue moving lines,[2],9.66
OCCOCCN1CCN(C2=Nc3ccccc3Sc3ccccc32)CC1 [Quetiapine hemifumarate],excitability to 1-s acoustic pulses,[3],9.86
same,activity during period 15,[1],16.8
same,optomotor response to blue moving lines,[2],19.9
C[C@@H]1C[C@H]2[C@@H]3CCC4=CC(=O)C=C[C@]4(C)[C@@]3(F)[C@@H](O)C[C@]2(C)[C@@]1(O)C(=O)CO [Dexamethasone],optomotor response to blue moving lines,[2],2.76
same,optomotor response,[4],0.576
COc1cccc2c1C(=O)c1c(O)c3c(c(O)c1C2=O)C[C@@](O)(C(=O)CO)C[C@@H]3O[C@H]1C[C@H](N)[C@H](O)[C@H](C)O1 [Doxorubicin hydrochloride],excitability to 1-s acoustic pulses,[3],13.8
same,activity during period 15,[1],-10.6
same,optomotor response to green moving lines,[5],-8.47
CN(CCOc1ccc(CC2SC(=O)NC2=O)cc1)c1ccccn1 (stereo not drawn) [Rosiglitazone],optomotor response to blue moving lines,[2],-12.4
same,optomotor response,[4],-14.3
CCCCCCCN(CC)CCCC(O)c1ccc(NS(C)(=O)=O)cc1 (stereo not drawn) [Ibutilide hemifumarate],habituation to 1-s acoustic pulses,[6],2.78
same,activity during period 15,[1],-10
same,optomotor response to blue moving lines,[2],12.1
CC(C)c1nc(CN(C)C(=O)N[C@H](C(=O)N[C@@H](Cc2ccccc2)C[C@H](O)[C@H](Cc2ccccc2)NC(=O)OCc2cncs2)C(C)C)cs1 [Ritonavir],activity during period 15,[1],-8.67
same,optomotor response to green moving lines,[5],-6.36
O=C(O)C[C@H](O)C[C@H](O)/C=C/c1c(C2CC2)nc2ccccc2c1-c1ccc(F)cc1 [Pitavastatin calcium],optomotor response to blue moving lines,[2],11
same,optomotor response to green moving lines,[5],11
same,optomotor response,[4],9.78
CC(C)(C)NC(=O)[C@@H]1C[C@@H]2CCCC[C@@H]2CN1C[C@@H](O)[C@H](Cc1ccccc1)NC(=O)[C@H](CC(N)=O)NC(=O)c1ccc2ccccc2n1 [Saquinavir mesylate],excitability to 1-s acoustic pulses,[3],9.21
same,optomotor response to green moving lines,[5],-3.04
CCCCC1=NC2(CCCC2)C(=O)N1Cc1ccc(-c2ccccc2-c2nnn[nH]2)cc1 [Irbesartan],habituation to 1-s acoustic pulses,[6],1.51
same,excitability to 1-s acoustic pulses,[3],-3.79
same,activity during period 15,[1],5.68
same,optomotor response to blue moving lines,[2],-14
Cc1nc(Nc2ncc(C(=O)Nc3c(C)cccc3Cl)s2)cc(N2CCN(CCO)CC2)n1 [Dasatinib],habituation to 1-s acoustic pulses,[6],-0.705
same,optomotor response to blue moving lines,[2],-13.1
same,startle response to 20-s acoustic pulses,[7],0.79
Cc1cccc(C)c1OCC(C)N (stereo not drawn) [Mexiletine hydrochloride],optomotor response to blue moving lines,[2],7.61
same,optomotor response,[4],0.599
Nc1ccn([C@@H]2O[C@H](CO)[C@@H](O)C2(F)F)c(=O)n1 [Gemcitabine hydrochloride],optomotor response to blue moving lines,[2],3.79
same,optomotor response,[4],5.64
COc1cc2nc(N3CCN(C(=O)C4COc5ccccc5O4)CC3)nc(N)c2cc1OC (stereo not drawn) [Doxazosin mesylate],optomotor response to green moving lines,[5],-8.3
CCOc1ccccc1OCCN[C@H](C)Cc1ccc(OC)c(S(N)(=O)=O)c1 [Tamsulosin hydrochloride],optomotor response to blue moving lines,[2],2.91
same,startle response to 20-s acoustic pulses,[7],3.87
same,optomotor response,[4],-10.3
CC1=Nc2ccc(Cl)cc2S(=O)(=O)N1 [Diazoxide],optomotor response to green moving lines,[5],7.27
same,startle response to 20-s acoustic pulses,[7],-3.68
CC(C)(C(=O)O)c1ccc(C(O)CCCN2CCC(C(O)(c3ccccc3)c3ccccc3)CC2)cc1 (stereo not drawn) [Fexofenadine hydrochloride],habituation to 1-s acoustic pulses,[6],0.783
same,startle response to 20-s acoustic pulses,[7],4
same,optomotor response,[4],-0.251
C[C@]12CCC(=O)C=C1CC[C@@H]1[C@@H]2[C@@H](O)C[C@@]2(C)[C@H]1CC[C@]2(O)C(=O)CO [Hydrocortisone],habituation to 1-s acoustic pulses,[6],2.73
same,excitability to 1-s acoustic pulses,[3],1.67
same,activity during period 15,[1],-3.01
same,startle response to 20-s acoustic pulses,[7],0.897
COc1c(C)c2c(c(O)c1C/C=C(\C)CCC(=O)O)C(=O)OC2 [Mycophenolic acid],habituation to 1-s acoustic pulses,[6],1.78
same,optomotor response to green moving lines,[5],-1.15
OCCN1C[C@H](O)[C@@H](O)[C@H](O)[C@H]1CO [Miglitol],habituation to 1-s acoustic pulses,[6],0.997
same,excitability to 1-s acoustic pulses,[3],5.41
same,optomotor response,[4],-3.78
N#Cc1ccc2[nH]cc(CCCCN3CCN(c4ccc5oc(C(N)=O)cc5c4)CC3)c2c1 [Vilazodone hydrochloride],habituation to 1-s acoustic pulses,[6],-3.73
same,optomotor response to green moving lines,[5],-30.3
OCc1cc(C(O)CNCCCCCCOCCCCc2ccccc2)ccc1O (stereo not drawn) [Salmeterol xinafoate],habituation to 1-s acoustic pulses,[6],0.0601
same,startle response to 20-s acoustic pulses,[7],-5.23
CCOC(=O)c1ncn2c1CN(C)C(=O)c1cc(F)ccc1-2 [Flumazenil],habituation to 1-s acoustic pulses,[6],-2.91
same,excitability to 1-s acoustic pulses,[3],2.56
same,activity during period 15,[1],11.9
Brc1c(NC2=NCCN2)ccc2nccnc12,habituation to 1-s acoustic pulses,[6],-5.95
same,activity during period 15,[1],-19.4
CC(C)OC(=O)C(C)(C)Oc1ccc(C(=O)c2ccc(Cl)cc2)cc1 [Fenofibrate],habituation to 1-s acoustic pulses,[6],-5.04
same,excitability to 1-s acoustic pulses,[3],4.84
same,activity during period 15,[1],6.23
CCCc1nc(C(C)(C)O)c(C(=O)O)n1Cc1ccc(-c2ccccc2-c2nnn[nH]2)cc1 [Olmesartan],habituation to 1-s acoustic pulses,[6],3.67
same,activity during period 15,[1],4.45
same,startle response to 20-s acoustic pulses,[7],7.62
